High-throughput results as filed in PubChem.
HT1080 IDH1KD tx: toxicity to HT-1080 IDH1 knockdown cells (counter line) | HT-1080 IDH1 knockdown viability, ATP luminescence, 48 h | 360,000 compounds, 2% hits | Potency, µM (titrated, usually from 46.1 µM), for inactives: top-dose activity, negative = toxicity, hits mostly cytotoxic | AID 686971;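 note: 0% = DMSO wells and -100% = cell-free medium wells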
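Knockdown cells (IDH1KD HT-1080) received compounds 2 h after plating at 750 cells/well and were kept 48 h at 37 °C in 5% FBS RPMI. A CellTiter-Glo luminescence read gave % activity for curve fitting.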
KB-V1 MDR tox: KB-V1 MDR subline cytotoxicity. KB-V1 MDR cells viability, CellTiter-Glo, 72 h. Potency, µM (titrated, usually from 46.1 µM), usual class: cytotoxic. 400,000 compounds, 3.4% hits. AID 1347076; note: % is set by controls: 0 for no effect and ±100 for the full control effect; nearly all actives have a fitted effect of over 60% in size
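Potencies derive from concentration-effect curves fitted to normalized luminescence (CellTiter-Glo) of KB-V1 cells treated for 72 h at 37 degrees C in phenol-red-free DMEM containing 10% FBS.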
SW480 rereplic: induces DNA re-replication in SW480 colon adenocarcinoma cells; SW480 DNA re-replication, Hoechst DNA content imaging, 48 h; Potency, µM (highest dose often 46.1 µM), for inactives: top-dose re-replication activation, hits mostly activators; 340,000 compounds, 1.8% hits; AID 624297; note: % of control where 0% means no effect; nearly all actives have a fitted effect of over 55% in size
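Treated cells incubate 48 hr (37 C, 5% CO2), are stained 40 min with Hoechst, and nuclear fluorescence is enumerated; a rise in nuclei with high DNA signal marks re-replication.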
HT1080NT lethal: kills 2HG-producing HT-1080-NT fibrosarcoma cells; HT-1080-NT fibrosarcoma viability, CellTiter-Glo ATP luminescence, 48 h; Potency, µM (titrated, usually from 46.1 µM), for inactives: at the top dose activity, negative = less viability, most hits filed as cytotoxic; 360,000 compounds, 1.6% hits;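 note: NT is the 2HG producing partner of a matched IDH1 knockdown line; 0% = DMSO-treated cells and -100% = media-only wells without cells; nearly all actives have a fitted effect of over 55% in size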
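A 48-hour cytotoxicity screen used HT-1080-NT cells plated 2 hours before compound delivery. ATP-based CellTiter-Glo luminescence measured viability, normalized to DMSO and no-cell controls.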
MCF10A rereplic: inducers of DNA re-replication in MCF 10A breast cells; Potency, µM (titrated, usually from 46.1 µM), for inactives: top-dose activity, positive = re-replication, usual class: activators; 350,000 compounds, 2.9% hits; AID 624296; MCF 10A DNA re-replication, Hoechst nuclear intensity, 48 h; note: % of control where 0% means no effect; nearly all actives have a fitted effect of over 50% in size
KB-3-1 tox: kills parental KB-3-1 adenocarcinoma cells. KB-3-1 viability, CellTiter-Glo ATP luminescence, 72 h. Potency, µM (series often up to 46.1 µM), hits mostly cytotoxic. AID 1347075. 400,000 compounds, 1.4% hits; note: % is set by controls: 0 for no effect and ±100 for the full control effect; nearly all actives have a fitted effect of over 60% in size
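Cytotoxicity in the drug-sensitive parental line KB-3-1 was scored as loss of CellTiter-Glo luminescence following 72 h incubation with compound. Values come from curve fitting of normalized concentration-response data.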
Numbers without * were called inactive; i = inactive; ? = inconclusive; / = not tested or not shown; [ ] = dose if it differs, or a comment. Hits are enriched below; roughly 7.9% of the tested compounds scored in any of these assays. Calls come from the whole dose curve; as a rule, active = well fitted curve in the direction sought with a large enough effect; inconclusive = small, poorly fitted or top-dose-only effect, or another doubt; inactive = no such curve, though single readings can be large; an effect the other way counts as inactive or inconclusive. Potency is the fitted concentration of half-maximal effect.

SMILES	HT1080 IDH1KD tx	KB-V1 MDR tox	SW480 rereplic	HT1080NT lethal	MCF10A rereplic	KB-3-1 tox
Cc1ccc(NC(=S)N2CCSC2c2cccs2)cc1 (stereo not given)	14%	i	?	-1%	1%	i
Cc1cccc(CN2CCN(C3CN(Cc4cn(Cc5ccc(Cl)cc5)nn4)S(=O)(=O)C3)CC2)c1 (stereo not given)	2%	?	/	1%	/	?
OC(CNc1ccccc1)COc1ccc(OCC(O)CNc2ccccc2)cc1 (stereo not given)	21µM*	?	?	21µM*	?	?
Cc1cc(/C=C(\C#N)C(=O)NCC2CCCO2)c(C)n1-c1ccc(Cl)cc1 (stereo not given)	?	4.1µM*	-13%	-11%	3%	i
O=C(/C=C/c1cccs1)c1cc(Br)ccc1OC(=O)N1CCOCC1	?	?	?	21µM*	?	?
CCOC(=O)[C@]12CCC=C1N(Cc1ccc(Cl)cc1Cl)C(=O)[C@H](CC(=O)NCc1cccc(C(F)(F)F)c1)C2	?	21µM*	/	?	/	?
CCc1ccc2[nH]c3nc(N/N=C/c4ccc(O)cc4O)nnc3c2c1	5.2µM*	i	26%	?	10%	?
CCCCC(=O)OC1CCC2C3CCc4cc(O)ccc4C3CC[C@]12C (stereo not given in full)	/	/	3%	/	19µM*	/
COc1ccc(CN2C(=O)[C@H]3Cc4c([nH]c5ccccc45)C(C)(C)N3C2=O)cc1	/	?	-4%	/	9.2µM*	?
O=C(NCC(c1ccc2c(c1)OCO2)N1CCN(c2ccccc2)CC1)C(=O)Nc1cccc(F)c1 (stereo not given)	/	i	/	/	/	i
CCN(CC)CC(=O)Nc1ccc(-c2nc3cc(NC(=O)CN(CC)CC)ccc3o2)cc1	-3%	18µM*	-3%	-3%	-1%	?
O=S(=O)(Nc1cccc(F)c1)c1ccc(S(=O)(=O)N2CCOCC2)cc1	-16%	i	/	-2%	/	i
CC(C)C[C@H]1CNC(=S)N1C[C@H]1CCCN1C[C@H](CC(C)C)N1C[C@H](Cc2ccc(O)cc2)N(CCc2ccccc2)C1=S	?	?	/	18µM*	/	?
NC(N)=N/N=C/c1ccc(Cl)c(Cl)c1	?	21µM*	?	?	?	16µM*
CCN1C(=O)c2cccc3c(S(=O)(=O)N4CCC(C)CC4)ccc1c23	-16%	2.1µM*	?	-9%	10µM*	?
O=S(=O)(c1ccc(OC(F)(F)F)cc1)N1CCC(O)(c2cccc(C(F)(F)F)c2)CC1	0%	i	-2%	-24%	14%	i
Cc1ccc(NC(=O)c2c(NC(=O)c3ccco3)sc3c2CCC(C(C)(C)C)C3)c(C)c1 (stereo not given)	/	i	/	/	/	i
Cc1ccc(NS(=O)(=O)c2ccc3c(c2)CCC(=O)N3)cc1F	/	?	/	/	/	i
COc1ccc2nc(N3C(=O)C(O)=C(C(=O)c4ccco4)C3c3ccc(C)o3)sc2c1 (stereo not given)	-28%	?	-6%	-26%	?	i
COC(=O)[C@@]12C[C@@H](CC(=O)NCc3cccc4ccccc34)C(=O)N(Cc3ccccc3)C1=CCC(C)(C)C2	?	21µM*	/	?	/	?
Oc1cccc(Nc2ncnc3sc4c(c23)CCCC4)c1	/	i	/	/	/	i
CC1CC(C)CN(CCCNC(=O)c2ccc3c(c2)N(Cc2ccccc2)C(=O)c2ccccc2S3=O)C1 (stereo not given)	-15%	i	?	-1%	12µM*	i
O=C(CSc1n[nH]c(=O)n1C1CC1)Nc1cc(Cl)ccc1Oc1ccccc1	-19%	16µM*	-8%	-22%	?	i
Cc1ccccc1Sc1ncnc2onc(C)c12	-4%[9.24 µM]	i	-8%	-4%	?	?
COc1ccc(Cc2c(-c3ccc(F)cc3)nc3ccc(Cl)cn23)c(C)c1	?	i	/	-20%	/	i
SMILES	HT1080 IDH1KD tx	KB-V1 MDR tox	SW480 rereplic	HT1080NT lethal	MCF10A rereplic	KB-3-1 tox
CCN(CC)S(=O)(=O)c1ccc2c(c1)N(CC(=O)N1CCN(c3cccc(OC)c3)CC1)C(=O)CO2	/	i	/	/	/	i
CC(C)CC(=O)N1CCN(S(=O)(=O)c2ccc3ccccc3c2)CC1	-14%	7.3µM*	4%	-16%	6%	?
CC1CN(c2ccc([N+](=O)[O-])cc2C#N)CC(C)O1 (stereo not given)	11%	?	13%	10%	0%	i
O=C1CC(/C=C/c2ccccc2)(C(=O)NC2CCCC2)N1c1ccc(S(=O)(=O)N2CCCC2)cc1 (stereo not given)	-6%	2.9µM*	12%	-2%	?	i
Cc1nn(C)c(C)c1NC(=O)COc1ccc(Cl)cc1Br	-27%	/	-3%	?	16µM*	/
CCCCC(=O)NC(c1ccco1)c1cc(Cl)c2cccnc2c1O (stereo not given)	9.2µM*	?	?	?	26%	?
O=C(CSc1nnc(Cn2nnc3ccccc32)o1)N(Cc1ccc(Cl)cc1)c1ccccc1	3.3µM*	i	3%	-5%	-15%	13µM*
COc1ccc(OC)c(CNC(=O)c2c(C)oc3ncn(CC(C)C)c(=O)c23)c1	/	i	/	/	/	i
COc1ccc(NC(=O)c2c(-c3ccc(C)cc3)nnc3ccccc23)cc1Cl	/	i	/	/	/	i
COc1cccc(CN2CCN(Cc3cc(OC)c(OC)c(OC)c3)CC2)c1OC	7%	?	0%	1%	7%	i
OC[C@@H]1CN(Cc2ccccc2)C[C@H](n2cnc3c(NC4CC4)ncnc32)O1	21%	i	/	13%	/	i
CCOC(=O)/C=C/C(=O)Nc1cccc([N+](=O)[O-])c1	-26%	i	/	?	3.7µM*	?
COc1ccc(NC(=O)Cn2c(C)cc3ccccc3c2=O)c(OC)c1	/	?	/	/	/	i
c1ccc(COCCN2CCN(CCOCc3ccccc3)CC2)cc1	0%	23µM*	-2%	-2%	-1%	i
CCN1C(=O)C(Cc2nc3ccccc3c(=O)n2-c2ccccc2)c2cc(Br)ccc21 (stereo not given)	/	?	/	/	/	i
CC(=O)Nc1cc(-c2ccc(F)cc2)cn2c(-c3ccc(F)c(Cl)c3)cnc12	?	i	/	?	/	i
Cn1cc(C(=O)N/N=C/C=C/c2ccccc2)ccc1=O	19%	i	0%	22%	-4%	i
COc1ccc(N2CCN(c3oc(-c4ccco4)nc3C#N)CC2)cc1	3%	15µM*	-9%	10%	-6%	?
Cc1ccc(C)c(N2CCN(C(=O)Cn3c(-c4cccs4)cc4ccccc43)CC2)c1	/	i	/	/	/	i
O=C(Nc1ccc(Cl)cc1)N1CCSC1=NCc1ccccc1	3%	i	-8%	3%	3%	i
O=C(Nc1cccnc1Cl)c1cnn2c1NC(=C1CC1)C=C2C(F)F	/	i	/	/	/	i
C#CC[N+](C)(C)CCCCCCCC	?	i	-1%	?	11%	5.2µM*
